Data as given in PubChem BioAssay (Tox21).
Records with an inconclusive call do not appear. A call without a number means that no potency is given here. Unmarked numbers belong to inactive results. Activity calls are given as the source filed them. Calls come from the whole dose curve.

Molecular target: Beta-2 adrenergic receptor (Homo sapiens) (UniProt P07550)
Assay: Adrenergic beta2 receptor (ADRB2) small molecule agonists, cell-based qHTS assay (AID 1963593);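 for activation: CHO cells stably overexpressing human ADRB2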
Summary of the method: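 CHO cells stably over-expressing ADRB2 were plated overnight at 37C, then dosed with compounds plus a stimulation mix containing 100uM IBMX and 25uM Ro-20-1724 for 0.5hr at room temperature. cAMP was measured by HTRF competition, 1hr.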
Potency is the fitted concentration of half-maximal effect.

Sequence of Beta-2 adrenergic receptor (Homo sapiens) (P07550 whole entry, looked up): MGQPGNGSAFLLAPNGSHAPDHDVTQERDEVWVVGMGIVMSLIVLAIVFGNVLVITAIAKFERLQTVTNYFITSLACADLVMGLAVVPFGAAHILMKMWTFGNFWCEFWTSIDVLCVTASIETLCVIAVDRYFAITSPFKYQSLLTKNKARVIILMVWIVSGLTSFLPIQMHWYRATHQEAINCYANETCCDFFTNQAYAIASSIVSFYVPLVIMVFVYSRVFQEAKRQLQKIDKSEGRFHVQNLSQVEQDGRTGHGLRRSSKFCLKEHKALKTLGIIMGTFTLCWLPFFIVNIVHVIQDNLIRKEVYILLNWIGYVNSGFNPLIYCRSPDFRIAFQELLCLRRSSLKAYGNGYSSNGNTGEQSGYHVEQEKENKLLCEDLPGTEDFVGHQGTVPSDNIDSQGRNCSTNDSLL

| Structure (SMILES) | Potency | activation |
| --- | --- | --- |
| CC(C#N)CCC#N (stereo not given) | inactive | – |
| CCCCOC(=O)c1ccccc1C(=O)OCCCC | inactive | – |
| CCOP(=O)(CN(CCO)CCO)OCC | inactive | – |
| C[C@]12CC[C@H]3[C@@H](CCC4=CC(=O)CC[C@@H]43)[C@@H]1CC[C@@H]2O | inactive | – |
| Oc1c(Cl)c(Cl)c(Cl)c(Cl)c1Cl | inactive | – |
| O=C(O)c1nn(Cc2ccc(Cl)cc2Cl)c2ccccc12 | inactive | – |
| C/C(=N\NC(=O)Nc1cc(F)cc(F)c1)c1ncccc1C(=O)O | inactive | – |
| COCCC#N | inactive | – |
| Nc1cc(Cl)cc(C(=O)O)c1Cl | inactive | – |
| NNC(=S)NN | inactive | – |
| C#CCOS(=O)OC1CCCCC1Oc1ccc(C(C)(C)C)cc1 (stereo not given) | inactive | – |
| COc1ccc(C(CN(C)C)C2(O)CCCCC2)cc1 (stereo not given) | inactive | – |
| CCCCOCC1CO1 (stereo not given) | inactive | – |
| Nc1ccc(Br)cc1 | inactive | – |
| CCSC(=O)N1CCCCCC1 | inactive | – |
| Clc1ccc(C(Cl)(Cl)Cl)cc1 | inactive | – |
| CC(C)Nc1nc(Cl)nc(NC(C)C)n1 | inactive | – |
| CCCCCCCCOC(=O)c1ccc(C(=O)OCCCCCCCC)c(C(=O)OCCCCCCCC)c1 | inactive | – |
| CN(C)C(=O)Nc1cccc(C(F)(F)F)c1 | inactive | – |
| O=P(O)(Oc1ccccc1)Oc1ccccc1 | inactive | – |
| CCCCCCCCCCCCCCCC[n+]1ccccc1 | inactive | – |
| CC1COC2(c3ccccc3Cl)c3cc(Cl)ccc3NC(=O)CN12 (stereo not given) | inactive | – |

| Structure (SMILES) | Potency | activation |
| --- | --- | --- |
| O=[N+]([O-])c1ccc(CBr)cc1 | inactive | – |
| N#CCCCl | inactive | – |
| CCN(CC)C(=O)C(C)Oc1cccc2ccccc12 (stereo not given) | inactive | – |
| Cl/C=C/Cl | inactive | – |
| N#Cc1ccccc1N | inactive | – |
| Cc1ccc([N+](=O)[O-])cc1 | inactive | – |
| C=CC1CC=CCC1 (stereo not given) | inactive | – |
| O=C1C=CC(=O)C=C1 | inactive | – |
| CNC(=O)NC(O)C(Cl)(Cl)Cl (stereo not given) | inactive | – |
| C=CC(=O)NC(C)(C)CC(C)=O | inactive | – |
| CC(C)C1(C)N=C(c2ncccc2C(=O)O)NC1=O (stereo not given) | inactive | – |
| Cc1cccc(C)c1NC(=O)CN1CCCC1=O | inactive | – |
| COc1cc(OC)nc(Sc2cccc(Cl)c2C(=O)O)n1 | inactive | – |
| CSc1nc(NC(C)C)nc(NC(C)C)n1 | inactive | – |
| CO[C@@H]1[C@H](OC(=O)NC(=O)CCl)CC[C@]2(CO2)[C@H]1[C@@]1(C)O[C@@H]1CC=C(C)C | – | 4.33% [at 19 µM] |
| CN(C)c1ccc(C(=O)c2ccc(N(C)C)cc2)cc1 | inactive | – |
| O=C(NC(=O)c1ccccc1Cl)Nc1ccc(OC(F)(F)F)cc1 | inactive | – |
| NNC(N)=S | inactive | – |
| CN(C)N=O | inactive | – |
| NC(=O)OCCCc1ccccc1 | inactive | – |
| c1ccc(N2CCNCC2)cc1 | inactive | – |
| C=C(C)C#N | inactive | – |

| Structure (SMILES) | Potency | activation |
| --- | --- | --- |
| CN(N=O)C(N)=O | inactive | – |
| O=C(O)CCCc1ccc(N(CCCl)CCCl)cc1 | inactive | – |
| C#CCO | inactive | – |
| CCCSC(=O)Cl | inactive | – |
| O=C(O)COc1ccc(Cl)cc1Cl | inactive | – |
| CCOC(=O)c1cncn1C(C)c1ccccc1 (stereo not given) | inactive | – |
| CCCCCCCCCCCOC(=O)c1ccccc1C(=O)OCCCCCCCCCCC | inactive | – |
| Cc1cc(Cl)ccc1OCCCC(=O)O | inactive | – |
| O=c1oc2ccccc2c(O)c1C(CC(O)c1ccc(-c2ccc(Br)cc2)cc1)c1ccccc1 (stereo not given) | inactive | – |
| O=C1c2ccccc2C(=O)N1SC(Cl)(Cl)Cl | 21.7 µM (active) | – |
| N[C@@H](Cc1ccc(N(CCCl)CCCl)cc1)C(=O)O | inactive | – |
| CCC[N+](=O)[O-] | inactive | – |
| Brc1ccc(Oc2cc(Br)c(Br)cc2Br)c(Br)c1 | inactive | – |
| CCNc1nc(NCC)nc(SC)n1 | inactive | – |
| O=C(O)c1nc(Cl)ccc1Cl | inactive | – |
| O=NN(c1ccccc1)c1ccccc1 | inactive | – |
| Clc1ccc(C2(Cn3cncn3)OCCO2)c(Cl)c1 | inactive | – |
| O=NN1CCCC1 | inactive | – |
| C1=Cc2cccc3cccc1c23 | inactive | – |
| NC(=O)CCl | inactive | – |
| NC1(c2ccccc2)CCCCC1 | inactive | – |
